From PubChem BioAssay (EPA / NIEHS)
Values joined by “and” are separate entries in the source; they are usually repeats but may differ in a detail not shown here. Equal values may be shown once. Inconclusive results are not listed. A structure can be active in one record and inactive in another. Active and inactive are the calls of the source. Rule for the calls, unless noted: active = hit-call score of the fitted dose curve at least 0.9, where 1 is the maximum; inconclusive = response in the unintended direction; inactive = score below 0.9.

Tests used:
[1] = Tanguay_ZF_120hpf_NC_legacy: (Legacy) Oregon State University Tanguay Lab 120 Hour Post-fertilization zebrafish Assay for Notochord and Tail Malformation (AID 2283656)
In short: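 Dechorionated Tropical 5D wild-type zebrafish embryos, one per well from 6 hpf, statically exposed to 120 hpf at 28C in 0.64% DMSO final. Notochord distortion scored present/absent by brightfield; dead embryos excluded.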

[2] = read-out: ABC Transporter (ABCB1), ABCB1 (gene 5243); test: CLD_ABCB1_6hr: CellzDirect (CLD) Gene Expression Assay for ABC Transporter (ABCB1) at 6 hours (AID 2283659);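 note: hits raise ABCB1 transcript above the DMSO vehicle baseline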
In short: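 Primary human hepatocytes (two donor preparations) dosed daily for two days with chemicals at multiple concentrations, 0.2% DMSO vehicle; harvested 6 h post-dose. ABCB1 mRNA induction quantified by qNPA chemiluminescence; gain-of-signal fitted versus DMSO.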

[3] = Tanguay_ZF_120hpf_TR_legacy: (Legacy) Oregon State University Tanguay Lab 120 Hour Post-fertilization zebrafish Assay for Touch Response (AID 2283667)
In short: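 Tropical 5D wild-type zebrafish embryos statically exposed to 120 hpf at 28°C, sealed and dark-covered, 0.64% DMSO final; touch response scored as present/absent by brightfield microscopy at 120 hpf. Trimethyltin chloride 5 uM positive control; dead embryos not scored.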

[4] = read-out: organic anion transporter (SLCO1B1), SLCO1B1 (gene 10599); test: CLD_SLCO1B1_6hr: CellzDirect (CLD) Gene Expression Assay for organic anion transporter (SLCO1B1) at 6 hours (AID 2283668);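 note: active means mRNA induction above DMSO baseline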
In short: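 Primary human hepatocytes dosed daily with test chemicals (multiple concentrations) in 0.2% DMSO vehicle; harvested at 6 h. SLCO1B1 mRNA quantified by qNPA chemiluminescence, fitted as gain-of-signal versus DMSO; cytotoxicity from phase-contrast morphology flagged alongside.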

[5] = CLD_ACTIN_24hr: CellzDirect (CLD) Gene Expression Assay for Baseline Control (Actin) at 24 hours (AID 2283670)
In short: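 Primary human hepatocytes dosed over multiple concentrations with 0.2% DMSO vehicle; actin mRNA measured at 24 h by qNPA chemiluminescence. Background control endpoint, fitted as gain of signal versus DMSO.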

[6] = read-out: glucuronosyltransferase (UGT1A1), UGT1A1 (gene 54658); test: CLD_UGT1A1_6hr: CellzDirect (CLD) Gene Expression Assay for glucuronosyltransferase (UGT1A1) at 6 hours (AID 2283672)
In short: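 Primary human hepatocytes from two donor preparations, dosed with fresh solutions in 0.2% DMSO, harvested at 6 h. UGT1A1 mRNA measured by qNPA chemiluminescence; induction fitted upward versus DMSO.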

[7] = read-out: xenobiotic metabolism (CYP1A1), CYP1A1 (gene 1543); test: CLD_CYP1A1_24hr: CellzDirect (CLD) Gene Expression Assay for xenobiotic metabolism (CYP1A1) at 24 hours (AID 2283673);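 note: CYP1A1 mRNA level by quantitative nuclease protection with chemiluminescence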
In short: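 Primary human hepatocytes dosed daily with fresh solutions in 0.2% DMSO vehicle. mRNA measured at 24 h by quantitative nuclease protection assay with chemiluminescence; gain-of-signal fit versus DMSO, with morphology-based cytotoxicity flags.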

[8] = read-out: ABC Transporter (ABCB11), ABCB11 (gene 8647); test: CLD_ABCB11_6hr: CellzDirect (CLD) Gene Expression Assay for ABC Transporter (ABCB11) at 6 hours (AID 2283675);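 note: hits raise ABCB11 mRNA level so AC50 marks induction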
In short: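 Human primary hepatocytes (two donor preparations) given fresh chemical daily at multiple concentrations, vehicle 0.2% DMSO. ABCB11 mRNA induction measured 6 h after dosing by qNPA chemiluminescence versus DMSO; cytotoxicity annotated from morphology.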

[9] = CLD_ACTIN_6hr: CellzDirect (CLD) Gene Expression Assay for Baseline Control (Actin) at 6 hours (AID 2283676);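 note: active means increased actin mRNA relative to DMSO vehicle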
In short: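 Primary human hepatocytes dosed with fresh chemical solutions (vehicle 0.2% DMSO), harvested at 6 h. Actin mRNA quantified by quantitative nuclease protection assay with chemiluminescent read-out, as background control relative to DMSO.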

[10] = read-out: Cytochrome P450 2C19 (Homo sapiens) (UniProt P33261); test: CLD_CYP2C19_6hr: CellzDirect (CLD) Gene Expression Assay for xenobiotic metabolism (CYP2C19) at 6 hours (AID 2283678)
In short: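 Primary human hepatocytes from two donor preparations were dosed daily, with 0.2% DMSO as vehicle, and harvested 6 h after dosing. CYP2C19 mRNA induction was measured by qNPA chemiluminescence and fitted as gain of signal against DMSO.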

[11] = CCTE_Padilla_ZF_144hpf_TERATOSCORE: (Legacy) CCTE's 144 Hour Post-fertilization zebrafish Assay Teratoscore, Padilla Lab (AID 2283679; active = hit-call score of the fitted dose curve at least 0.9, where 1 is the maximum; inactive = score below 0.9;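 for AC50: zebrafish embryos with chorions exposed by immersion from 6-8 hpf to 5 dpf with daily renewal; teratogenicity score from eye scoring of death hatching and malformations at 144 hpf; higher score means more developmental defects relative to DMSO baseline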)
In short: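 Larvae scored by eye at 144 hpf for death, hatching and malformations after a day in clean Hanks'. Before that, daily-renewed exposure at 80 uM (0.4% DMSO, 26C) from roughly 6-8 hpf through 5 dpf, 4 embryos per chemical.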

[12] = read-out: Cytochrome P450 3A4 (Homo sapiens) (UniProt P08684); test: CLD_CYP3A4_6hr: CellzDirect (CLD) Gene Expression Assay for xenobiotic metabolism (CYP3A4) at 6 hours (AID 2283680)
In short: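 Primary human hepatocytes (two donor preparations) dosed; CYP3A4 mRNA harvested at 6 h and quantified by qNPA chemiluminescence. Gain of signal fitted against 0.2% DMSO vehicle; cytotoxicity flagged by phase-contrast morphology.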

[13] = read-out: Cytochrome P450 2B6 (Homo sapiens) (UniProt P20813); test: CLD_CYP2B6_6hr: CellzDirect (CLD) Gene Expression Assay for xenobiotic metabolism (CYP2B6) at 6 hours (AID 2283677);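 note: actives raise CYP2B6 transcript above DMSO baseline so AC50 marks an inducer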
In short: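 Primary human hepatocytes dosed with chemicals at multiple concentrations, vehicle 0.2% DMSO; CYP2B6 mRNA induction measured 6 h after dosing by quantitative nuclease protection assay with chemiluminescence, gain of signal fitted relative to DMSO.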

[14] = system: Thyroperoxidase (TPO), gene 54314; test: CCTE_Simmons_AUR_rTPO: CCTE's Amplex UltraRed Assay for Thyroperoxidase (TPO) Inhibition, Simmons Lab (AID 2283662);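 for AC50: potency for loss of signal meaning inhibition of peroxidase activity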
In short: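 Rat thyroid microsomes (5 ug protein) were incubated with test compound (8 concentrations, 5 nM–87.5 uM final, 0.5% DMSO), 25 uM Amplex UltraRed and 300 uM H2O2 in 200 mM phosphate buffer for 30 min at 37C in the dark; fluorescence read at 544/590 nm.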

[15] = CCTE_Simmons_CellTiterGLO_HEK293T: Viability Assessment in CCTE's Assays for Thyroperoxidase (TPO) Inhibition, Simmons Lab (AID 2283665);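 for AC50: cells exposed to compound for 24 h before readout; actives reduce ATP signal below DMSO vehicle meaning cytotoxicity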
In short: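 HEK293T, 10 000 cells/well, DMEM + 1% FBS; 8-pt titration 5 nM–87.5 uM [final], 0.5% DMSO; 24 hr, 37C, 5% CO2; CellTiter-Glo luminescence; n=3 biological replicates.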

[16] = read-out: xenobiotic metabolism (CYP1A1), CYP1A1 (gene 1543); test: CLD_CYP1A1_6hr: CellzDirect (CLD) Gene Expression Assay for xenobiotic metabolism (CYP1A1) at 6 hours (AID 2283661);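 for AC50: potency for transcript induction above DMSO vehicle baseline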
In short: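 Primary human hepatocytes from two donors, compound versus 0.2% DMSO vehicle. CYP1A1 mRNA measured 6 h after dosing by quantitative nuclease protection assay with chemiluminescent read-out; induction fitted relative to DMSO, cytotoxicity flagged by microscopy.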

[17] = read-out: xenobiotic metabolism (CYP1A2), CYP1A2 (gene 1544); test: CLD_CYP1A2_6hr: CellzDirect (CLD) Gene Expression Assay for xenobiotic metabolism (CYP1A2) at 6 hours (AID 2283663);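 for AC50: potency is for induction meaning a rise in mRNA above DMSO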
In short: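 Primary human hepatocytes from two donor preparations, dosed daily with multiple concentrations in 0.2% DMSO and harvested at 6 h. CYP1A2 mRNA induction measured by chemiluminescent qNPA, gain of signal fitted against DMSO; cytotoxicity flagged morphologically.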

Measured: AC50

Chain of Cytochrome P450 3A4 (Homo sapiens) (P08684 whole entry, looked up): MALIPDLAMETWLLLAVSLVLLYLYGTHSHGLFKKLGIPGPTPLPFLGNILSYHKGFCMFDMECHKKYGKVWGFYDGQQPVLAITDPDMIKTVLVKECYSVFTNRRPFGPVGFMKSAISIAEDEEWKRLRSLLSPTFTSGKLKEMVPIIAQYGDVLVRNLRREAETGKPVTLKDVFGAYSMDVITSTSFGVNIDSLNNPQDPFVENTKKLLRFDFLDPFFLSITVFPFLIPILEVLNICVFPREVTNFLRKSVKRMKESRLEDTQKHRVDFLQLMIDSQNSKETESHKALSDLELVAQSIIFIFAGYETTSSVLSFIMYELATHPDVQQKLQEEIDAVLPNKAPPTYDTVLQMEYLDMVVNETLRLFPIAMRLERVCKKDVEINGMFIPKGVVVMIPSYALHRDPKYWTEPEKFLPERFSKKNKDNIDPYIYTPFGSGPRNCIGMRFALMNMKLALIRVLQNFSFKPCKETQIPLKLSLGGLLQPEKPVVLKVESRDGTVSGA
Chain of Cytochrome P450 2C19 (Homo sapiens) (P33261 whole entry, looked up): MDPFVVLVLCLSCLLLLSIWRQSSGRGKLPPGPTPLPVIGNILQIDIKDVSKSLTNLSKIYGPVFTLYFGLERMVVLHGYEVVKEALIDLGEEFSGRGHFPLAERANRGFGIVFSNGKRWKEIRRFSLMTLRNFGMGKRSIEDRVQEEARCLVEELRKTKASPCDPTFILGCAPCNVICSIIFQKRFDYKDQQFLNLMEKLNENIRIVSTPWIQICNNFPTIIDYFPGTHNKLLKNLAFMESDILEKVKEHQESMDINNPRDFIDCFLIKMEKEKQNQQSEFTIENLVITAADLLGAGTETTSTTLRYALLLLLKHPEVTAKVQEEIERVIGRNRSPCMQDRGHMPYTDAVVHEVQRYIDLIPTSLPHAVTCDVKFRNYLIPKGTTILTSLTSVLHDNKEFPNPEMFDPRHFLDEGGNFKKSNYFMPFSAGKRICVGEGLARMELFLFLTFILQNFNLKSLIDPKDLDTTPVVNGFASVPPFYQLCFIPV

COC(=O)C(C)Oc1ccc(Oc2ccc(Cl)cc2Cl)cc1 (centres undefined)
active: [11] 5.23 µM
not listed: [13] | [14] | [15] | [16] | [17]
inactive: all other assays above

Cc1ccc(-c2c(Cl)nc(C#N)n2S(=O)(=O)N(C)C)cc1
inactive: [1] | [2] | [3] | [4] | [5] | [8] | [9] | [10]
active: [7] 8.2 µM | [11] 5.47 µM | [12] 1.89 µM

COc1nc(NC(C)C)nc(NC(C)C)n1
inactive: [1] | [2] | [3] | [4] | [5] | [9] | [10] | [11] | [12]
active: [7] 3.47 µM

CCNc1nc(Cl)nc(NCC)n1
inactive: [3] | [4] | [5] | [9] | [11]
active: [7] 5.56 µM

CCON=C(CC)C1=C(O)CC(c2c(C)cc(C)cc2C)CC1=O (centres undefined)
active: [11] 64.2 µM
inactive: [1] | [3] | [4] | [7] | [8] | [9] | [13] | [10] | [12]

COP(N)(=O)SC (centres undefined)
inactive: [4] | [7] | [8] | [9] | [10] | [11] | [12]
active: [14] 30.6 µM

O=C(Nc1ccccc1)Nc1ccnc(Cl)c1
inactive: [1] | [3] | [9]
active: [14] 27.6 µM | [15] 53.8 µM | [7] 10.4 µM | [11] 66 µM

COc1nc(C)nc(NC(=O)NS(=O)(=O)c2ccccc2Cl)n1
inactive: [2] | [4] | [5] | [7] | [8] | [9] | [10] | [11] | [12]

COC(=O)C=C(C)OP(=O)(OC)OC
active: [14] 14 µM | [11] 48.1 µM
inactive: [16] | [15] | [3] | [4] | [5] | [8] | [9] | [12]

CC(C)C1(C)N=C(c2nc3ccccc3cc2C(=O)O)NC1=O (centres undefined)
inactive: [1] | [3] | [4] | [5] | [7] | [9] | [10] | [11] | [12]

CCCCC(CC)COC(=O)c1ccccc1C(=O)OCC(CC)CCCC (centres undefined)
inactive: [1] | [3] | [4] | [5] | [7] | [8] | [11]

COC(=O)N(OC)c1ccccc1COc1ccn(-c2ccc(Cl)cc2)n1
active: [7] 1.9 µM | [11] 0.192 µM
inactive: [1] | [3] | [4] | [5] | [8] | [10] | [12]

CNC(=S)S
active: [14] 22 µM and 23 µM
inactive: [1] | [15] | [3] | [5] | [7] | [8] | [10] | [12]

O=C(O)COc1nc(Cl)c(Cl)cc1Cl
inactive: [2] | [17] | [3] | [7] | [10] | [11]

CCc1nn(C)c(C(=O)NCc2ccc(C(C)(C)C)cc2)c1Cl
active: [7] 7.44 µM | [11] 0.164 µM
not listed: [2] | [13] | [14] | [15] | [16] | [17]
inactive: all other assays above

CC(Oc1ccc(Cl)cc1Cl)C(=O)O (centres undefined)
active: [11] 0.67 µM
inactive: [1] | [5] | [6] | [7] | [8] | [9]

N#CC(CCc1ccc(Cl)cc1)(Cn1cncn1)c1ccccc1 (centres undefined)
active: [7] 2.64 µM | [11] 25.8 µM
inactive: [1] | [2] | [3] | [5] | [12]

CON(C)C(=O)Nc1ccc(Cl)c(Cl)c1
active: [16] 0.762 µM | [14] 35 µM | [7] 1.82 µM | [11] 60.1 µM
inactive: [1] | [15] | [3] | [12]

CCOP(=S)(OCC)SCn1c(=O)oc2cc(Cl)ccc21
inactive: [2] | [3] | [8] | [10]
active: [14] 2.18 µM | [15] 67.4 µM | [7] 5.28 µM | [11] 13.5 µM

Cc1cc(Cl)ccc1OCC(=O)O
inactive: [2] | [16] | [3] | [7] | [9] | [10] | [11]

C#CCOS(=O)OC1CCCCC1Oc1ccc(C(C)(C)C)cc1 (centres undefined)
inactive: [1] | [3] | [8] | [9]
active: [16] 3.67 µM | [7] 20 µM | [11] 0.22 µM | [12] 1.89 µM

CC1=C(C(=O)Nc2ccccc2)SCCO1
inactive: [1] | [3] | [12]
active: [14] 5.33 µM | [7] 20 µM | [11] 6.4 µM

O=C(O)c1nc(Cl)ccc1Cl
inactive: [1] | [14] | [3] | [4] | [8] | [9] | [10] | [11]
active: [7] 7.87 µM

CS/C(C)=N/OC(=O)N(C)SN(C)C(=O)O/N=C(\C)SC
inactive: [3] | [5] | [7] | [8] | [9] | [10]
active: [1] 25 µM | [11] 32.7 µM

COc1nc(C)nc(NC(=O)NS(=O)(=O)c2ccccc2CCC(F)(F)F)n1
active: [7] 20 µM
inactive: [2] | [4] | [7] | [8] | [9] | [10] | [11] | [12]

Fc1ccc(Oc2ccnc3cc(Cl)cc(Cl)c23)cc1
active: [7] 2.49 µM | [11] 5.83 µM
inactive: [1] | [3]

CC(C)(C)c1ccc(CSc2cnn(C(C)(C)C)c(=O)c2Cl)cc1
inactive: [1] | [3] | [4] | [5] | [8] | [9]
active: [7] 20 µM

CNC(=O)ON=CC(C)(C)SC
active: [3] 21 µM | [11] 65.3 µM
inactive: [1] | [5] | [9] | [12]

CC(C)Oc1cc(-n2nc(C(C)(C)C)oc2=O)c(Cl)cc1Cl
active: [17] 2.19 µM | [7] 4.05 µM | [13] 1.9 µM | [11] 9.05 µM | [12] 1.89 µM
inactive: [1] | [3] | [6] | [9]

COc1ccc(C(c2ccc(OC)cc2)C(Cl)(Cl)Cl)cc1
inactive: [2] | [3] | [6] | [7] | [8]
active: [13] 7.31 µM | [11] 1.14 µM
